Test results reported in PubChem BioAssay (NCATS).
Several values for one entry are separate records, joined by “and”; a condition that tells them apart may be missing. Identical values can stand only once. Results filed as inconclusive are left out. Values without a mark were called inactive. Calls come from the whole dose curve; as a rule, active = well fitted inhibition curve with a large enough effect; inconclusive = small, poorly fitted or top-dose-only effect; inactive = flat fitted curve, though single readings scatter.

Tested on: KB-3-1
Assay: Cytotoxic Profiling of Annotated Libraries Using Quantitative High-Throughput Screening (AID 1296008); note: nearly all actives have a fitted effect of over 60% in size
Settings: Five cell lines viability, CellTiter-Glo ATP luminescence, 48-72 h; max response: active compounds read low
How it was run: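 Cytotoxicity was measured as CellTiter-Glo ATP luminescence, read after 10 min at room temperature. Compound treatment of the cells lasted 48 or 72 hr at 37 degrees Celsius in a qHTS format.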
% is set by controls: 0 for no effect and ±100 for the full control effect.

SMILES | max response
CNC(=O)Oc1ccccc1C(=O)Nc1ccccc1 | -7.71%
CCNC(C)Cc1cccc(C(F)(F)F)c1 (stereo not given) | 20.4%
Cc1ccccc1-n1c(C)nc2ccccc2c1=O | -2.74% and -4.4%
C[C@@H](CO)NC(=O)[C@@H]1C=C2c3cccc4[nH]cc(c34)C[C@H]2N(C)C1 | 1.7%
CNC(C)C(O)c1ccc(O)cc1 (stereo not given) | -2.38% and -4.74%
CCNC1(c2cccs2)CCCCC1=O (stereo not given) | -6.94%
ClC(Cl)(Cl)Cl | -1.06%
CN1[C@@H]2CC[C@H]1CC(OC1c3ccccc3CCc3ccccc31)C2 (stereo not given in full) | 1.95%
CCCCCCCCOC(=O)c1ccccc1C(=O)OCCCCCCCC | -10%
ClC1C(Cl)C(Cl)C(Cl)C(Cl)C1Cl (stereo not given) | 2.37%
CNC(=O)OCC[N+](C)(C)C | 5.31%
CC(C)CCC(=O)O[C@H]1CC[C@H]2[C@@H]3CCC4=CC(=O)CC[C@]4(C)[C@H]3CC[C@]12C | 19.3%
CC(=O)OO | 2.94%
C[N+]1([O-])[C@@H]2CC[C@H]1CC(OC(=O)C(CO)c1ccccc1)C2 (stereo not given in full) | -12.1% and -9.46%
O=S(=O)(O)c1cc(O)ccc1O | 6.29%
CCCCCc1cc(O)c2c(c1)OC(C)(C)[C@@H]1CCC(C)=C[C@@H]21 | -12.3%
COC1=CC=C2[C@H]3Cc4ccc(OC)c5c4[C@@]2(CCN3C)[C@H]1O5 | 16.1% and -9.66%
S=C(S)N1CCNCC1 | 7.2%

SMILES | max response
O=c1c2ccccc2[se]n1-c1ccccc1 | -5.46%
Cn1sc(Cl)cc1=O | -13.7%
O=C1CN(O)C(c2ccccc2)=c2cc(Cl)ccc2=N1 | -7.95%
O=C(C[C@@H]1NCCC[C@H]1O)Cn1cnc2cc(Br)c(Cl)cc2c1=O | -0.356%
CCCCCl | -7.35%
CC(C)(C)c1cc(O)ccc1O | 3.78% and 3.98%
O=[N+]([O-])c1cc(I)c(O)c(I)c1 | -0.558%
CN(C)[C@H](Cc1ccccc1)c1ccccc1 | 1.61%
C[C@@H]1[C@@H]2Cc3ccc(O)cc3[C@@]1(C)CCN2CC1CC1 | -3.25%
N#CN | -5.54%
CCNCC(O)c1cccc(O)c1 (stereo not given) | 6.6%
Cc1cccc(C(C)c2cnc[nH]2)c1C (stereo not given) | 8.09%
CCC(=O)O[C@]1(c2ccccc2)CCN(C)C[C@H]1C | -2.12%
O=[N+]([O-])C(Br)(CO)CO | 1.16%
CCCCC[C@@H](O)C1C(=O)OC(C)[C@H](O)/C=C/C=C/C=C/C=C/C=C(\C)C(O)C(O)C(O)C[C@H](O)C[C@H](O)C[C@H](O)C[C@H](O)C[C@@H]1O (stereo not given in full) | -4.4% and -1.2%
COc1ccc2c3c1O[C@H]1C(=O)CC[C@H]4[C@@H](C2)N(C)CC[C@]314 | 8.34%
NCC(O)c1cccc(O)c1 (stereo not given) | 1.34%
